# Laboratory results taken from PubChem BioAssay.
# “And” between values parts separate entries of the source, which are not always exact repeats. Equal entries are not always repeated. Inconclusive results are not listed. The source made the active and inactive calls.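 How the source made its calls, unless noted: active means normalized viability below 100% at a tested concentration; inactive means the rest.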
# Columns and labels:
# [1] = viability loss in pontine glioma line – cell-based, SU-DIPG-XXV, MIPE5.0, CellTiter-Glo, qHTS, dose response (AID 1347065; cut-off not given, nearly all actives have AC50 up to about 26 µM;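 further: cells exposed to compound for 48 hours before ATP readout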); conditions: CellTiter-Glo ATP luminescence
# [2] = SU-DIPG-VI glioma cell viability, MIPE4.0 library, CellTiter-Glo luminescence, qHTS (AID 1347066; cut-off not given, nearly all actives have AC50 up to about 30 µM;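 further: cells exposed to compound for 48 hours before readout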); conditions: CellTiter-Glo ATP luminescence
# [3] = JHH-DIPG-1 glioma cell viability, MIPE5.0 library, CellTiter-Glo luminescence, qHTS (AID 1347067; cut-off not given, nearly all actives have AC50 up to about 26 µM;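 further: cells exposed to compound for 48 hours before readout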); conditions: JHH-DIPG-1 glioma viability, CellTiter-Glo ATP luminescence
# [4] = SU-DIPG-XXV glioma cell viability, MIPE5.0 library, qHTS (AID 1347068; cut-off not given, nearly all actives have IC50 up to about 30 µM;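 on IC50: cells exposed to compound for 48 hours before viability readout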)
# [5] = sensitizers of A549 cells to miR-34 induction, primary screen, imaging, A549 dox-inducible miR-34, nuclei and caspase counts (AID 1347080;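 active means compounds whose cell count with miR-34 switched on is under 0.7 times the count with it off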); conditions: A549 miR-34 inducible, Hoechst nuclei count, 48 h
# [6] = survival rescue of mitochondrial mutant cells in low glucose, primary screen, MELAS cybrids, Rieske KO mouse fibroblasts, CellTiter-Glo (AID 1508586;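 active means mean z-score across replicates of 1.96 or higher in either the MELAS or the Rieske mutant cell line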;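 further: z relative to plate mean and SD of compound and empty wells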)
# [7] = target: NAD(+) hydrolase SARM1 (Homo sapiens) (UniProt Q6SZW1); assay: SARM1 TIR NADase inhibitors, cell lysate, NAD-Glo luminescence (AID 1508614;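 active means compound whose remaining NAD level is above about 45 nM, limit read from the data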); conditions: SAM-TIR HEK293T lysate NADase, at 1 µM, stronger effect = higher value
# NAD(+) hydrolase SARM1 (Homo sapiens), sequence (Q6SZW1 whole entry, looked up, the tested form may be a part): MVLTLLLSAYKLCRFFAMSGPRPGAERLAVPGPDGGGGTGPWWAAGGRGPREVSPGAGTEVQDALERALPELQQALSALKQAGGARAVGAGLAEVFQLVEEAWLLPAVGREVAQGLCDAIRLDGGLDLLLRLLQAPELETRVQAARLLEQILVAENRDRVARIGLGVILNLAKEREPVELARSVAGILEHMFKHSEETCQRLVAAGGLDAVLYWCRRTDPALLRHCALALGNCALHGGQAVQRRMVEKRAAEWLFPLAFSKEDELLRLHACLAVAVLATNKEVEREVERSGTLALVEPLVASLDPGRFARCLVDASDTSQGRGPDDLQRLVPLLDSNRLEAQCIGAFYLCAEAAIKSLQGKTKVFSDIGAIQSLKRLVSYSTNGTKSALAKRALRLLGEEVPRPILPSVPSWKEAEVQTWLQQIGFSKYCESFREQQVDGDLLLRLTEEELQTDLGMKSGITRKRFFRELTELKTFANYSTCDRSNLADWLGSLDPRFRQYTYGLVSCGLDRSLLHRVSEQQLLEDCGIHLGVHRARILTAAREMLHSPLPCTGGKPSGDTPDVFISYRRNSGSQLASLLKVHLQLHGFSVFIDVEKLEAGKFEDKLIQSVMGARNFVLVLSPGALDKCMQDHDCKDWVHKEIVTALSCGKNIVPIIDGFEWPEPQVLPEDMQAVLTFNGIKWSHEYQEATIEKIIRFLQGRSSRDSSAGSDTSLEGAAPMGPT
# [8] = target: Mitogen-activated protein kinase 7 (Homo sapiens) (UniProt Q13164); assay: ERK5 transactivation activators in reporter cells, primary screen, cell-based, HTS (AID 1508626;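 active means luciferase signal above three times the same-plate solvent-only control wells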;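 further: luciferase driven by Gal4-ERK5 fusion binding five Gal4 sites before minimal TATA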); conditions: HeLa Gal4-ERK5 transactivation, 18 h, at 5 µM, stronger effect = higher value
# Mitogen-activated protein kinase 7 (Homo sapiens), sequence (Q13164 whole entry, looked up, the tested form may be a part): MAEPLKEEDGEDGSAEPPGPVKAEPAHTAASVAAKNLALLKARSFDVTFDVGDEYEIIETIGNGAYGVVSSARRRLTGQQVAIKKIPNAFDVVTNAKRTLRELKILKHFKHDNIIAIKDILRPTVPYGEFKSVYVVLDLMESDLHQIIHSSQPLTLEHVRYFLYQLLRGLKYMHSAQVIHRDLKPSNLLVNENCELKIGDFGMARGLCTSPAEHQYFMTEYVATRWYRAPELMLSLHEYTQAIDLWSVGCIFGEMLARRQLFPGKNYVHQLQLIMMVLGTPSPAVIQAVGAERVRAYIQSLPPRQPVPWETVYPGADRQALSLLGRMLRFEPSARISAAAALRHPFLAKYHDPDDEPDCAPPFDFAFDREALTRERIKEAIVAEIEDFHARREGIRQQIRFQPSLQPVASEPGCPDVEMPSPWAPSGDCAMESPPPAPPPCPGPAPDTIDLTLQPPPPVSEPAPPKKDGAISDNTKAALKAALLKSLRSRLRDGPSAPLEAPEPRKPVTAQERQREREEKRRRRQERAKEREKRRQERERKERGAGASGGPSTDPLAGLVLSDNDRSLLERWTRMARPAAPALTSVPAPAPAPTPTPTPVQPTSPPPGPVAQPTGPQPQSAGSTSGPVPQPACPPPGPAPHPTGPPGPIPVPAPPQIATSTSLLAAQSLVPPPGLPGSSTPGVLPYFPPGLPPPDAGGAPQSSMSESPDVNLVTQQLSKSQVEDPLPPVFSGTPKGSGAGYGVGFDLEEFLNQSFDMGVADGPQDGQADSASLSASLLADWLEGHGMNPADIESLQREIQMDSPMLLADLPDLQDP
# [9] = LFS_MB_P medulloblastoma growth inhibition, cell-based, chromothripsis tumors, cisplatin or BGB combos (AID 1671449; in the data active means inhibition above about 80%;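 further: cells exposed for 96 hours; 0% = vehicle DMSO and 100% = killing by high DMSO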); conditions: LFS_MB_P medulloblastoma cells
# [10] = HDN33 neuroblastoma growth inhibition, cell-based, chromothripsis tumors, cisplatin or BGB combos (AID 1671450; in the data active means inhibition above about 80%;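 further: cells exposed to compound for four days; 0% = vehicle DMSO and 100% = cell killing by high DMSO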); conditions: HDN33 neuroblastoma cells, stronger effect = higher value
# [11] = ICB984 medulloblastoma cell growth inhibition, synergistic combos for chromothripsis tumors, cisplatin or BGB combos (AID 1671451; call rule not given here;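 further: cells exposed for 96 hours before readout; 0% = vehicle DMSO and 100% = killing by high DMSO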); conditions: ICB984 medulloblastoma cells, drug combinations, stronger effect = higher value
# [12] = LFS_MB_1R medulloblastoma cell growth inhibition, synergistic combos for chromothripsis tumors, cisplatin or BGB combos (AID 1671452; in the data active means inhibition above about 80%;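 further: cells exposed for 96 hours before readout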); conditions: LFS_MB_1R medulloblastoma cells, stronger effect = higher value
# [13] = HTB85 osteosarcoma cell growth inhibition, synergistic combos for chromothripsis tumors, BGB or cisplatin IC20 combos (AID 1671453; in the data active means inhibition above about 80%;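 further: cells exposed for 96 hours before readout; 0% = vehicle DMSO and 100% = high DMSO killing control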); conditions: HTB85 osteosarcoma cells, drug combinations, stronger effect = higher value
# [14] = CRL2098 osteosarcoma cell growth inhibition, synergistic combos for chromothripsis tumors, BGB or cisplatin IC20 combos (AID 1671454; in the data active means inhibition above about 80%;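 further: cells exposed for 96 h before readout; 0% = vehicle DMSO and 100% = killing by high DMSO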); conditions: CRL2098 osteosarcoma cells, drug combinations, stronger effect = higher value
# [15] = HD-MB03 medulloblastoma cell growth inhibition, synergistic combos for chromothripsis tumors, BGB or cisplatin IC20 combos (AID 1671455; in the data active means inhibition above about 83%;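 further: 0% = vehicle DMSO and 100% = high DMSO as cytotoxic control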); conditions: HD-MB03 medulloblastoma cells, stronger effect = higher value
# [16] = modifiers of HSF1 nuclear foci, imaging, Selleck Cancer Library (AID 1347162; in the data active means plate-normalised HSF1 focus index below about 0.46); conditions: human cells, at 10 µM; SSMD: measured here: HSF1 foci SSMD mean; cell count: measured here: cell number; plate-normalised HSF1 focus index: stronger effect = lower value
# [17] = ovarian cancer cell viability with rucaparib, profiling panel, oncology-focused library, rucaparib conditional (AID 1508598); conditions: patient-derived ovarian cancer cells, CellTiter-Glo viability, 144 h, stronger effect = lower value
# [18] = phospholipid biosynthesis inhibitors in animal cells, primary screen, cell-based, LOPAC library, screen 4 (AID 1347384; call rule not given here); conditions: phospholipid biosynthesis inhibition screen, at 10 µM
# [19] = viability rescue of complex I mutant cybrids, primary screen, cell-based, galactose medium, ATP luminescence (AID 1645843;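 active means z-score of at least 1.8 in each of two replicates, scored against plate mean and spread of sample wells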;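 further: positive z means more ATP and so rescue of galactose-driven cybrid death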); conditions: complex I mutant cybrid cells, 72 h, stronger effect = higher value
# [20] = stronger effect = lower value, cell number ratio, induced over uninduced
# [21] = measured here: relative caspase fold change +Dox/-Dox
# [22] = measured here: total cells with miR-34 induction, stronger effect = lower value
# [23] = measured here: total cells without miR-34 induction
# [24] = MELAS cybrid survival, CellTiter-Glo 48 h, stronger effect = higher value
# [25] = Rieske KO mouse fibroblast survival, CellTiter-Glo 72 h
# [26] = measured here: combination with BGB IC40, at 0.05 µM
compound,measurement,setting,value
CN(C)c1ccc(C(=C2C=CC(=[N+](C)C)C=C2)c2ccc(N(C)C)cc2)cc1,AC50,[1],0.833 µM (active)
same,AC50,[2],0.372 µM (active)
same,AC50,[3],1.86 µM (active)
same,IC50,[4],2.63 µM (active)
same,fold change,[5]; [20],0.999 (inactive) and 0.737 (inactive)
same,fold change,[5]; [21],0.9 and 1.26
same,cell count,[5]; [22],1530 and 788
same,cell count,[5]; [23],1530 and 1070
same,z-score,[6]; [24],3.09 (active)
same,z-score,[6]; [25],-2.82
same,remaining NAD,[7],10 nM (inactive)
same,luciferase signal,[8],104 AU (inactive)
same,inhibition,"[9]; at 0.5 µM, stronger effect = higher value",-1.03% (inactive)
same,inhibition,"[9]; measured here: combination with BGB IC20, at 0.005 µM",-15.3%
same,inhibition,"[9]; measured here: combination with BGB IC40, at 0.005 µM",-20.2%
same,inhibition,[9]; [26],-19.9%
same,inhibition,"[9]; measured here: combination with cisplatin, at 0.5 µM, stronger effect = higher value",-17.8%
same,inhibition,"[9]; measured here: combination with cisplatin, at 5 µM, stronger effect = higher value",112%
same,inhibition,"[10]; BGB combo, at 5 µM",99.3%
same,inhibition,[10]; at 0.5 µM,99.6% (active)
same,inhibition,"[10]; cisplatin combo, at 5 µM",99.6%
same,inhibition,"[10]; measured here: with BGB IC20 combination, at 0.5 µM",99.7%
same,inhibition,"[10]; measured here: with cisplatin IC20 combination, at 0.5 µM",99.6%
same,inhibition,"[10]; single agent, at 5 µM",99.7%
same,inhibition,"[11]; BGB IC20 combo, at 0.005 µM",79.3%
same,inhibition,"[11]; BGB IC40 combo, at 0.005 µM",87.3%
same,inhibition,"[11]; BGB IC40 combo, at 0.05 µM",98.5%
same,inhibition,[11]; at 0.5 µM,-35.3% (inactive)
same,inhibition,"[11]; cisplatin combo, at 0.05 µM",98.5%
same,inhibition,"[11]; cisplatin combo, at 0.5 µM",-53%
same,inhibition,"[11]; cisplatin combo, at 5 µM",-16%
same,inhibition,"[11]; measured here: 5 uM single agent, at 5 µM",6.83%
same,inhibition,[12]; at 0.5 µM,80.9% (active)
same,inhibition,[12]; [26],-11%
same,inhibition,"[12]; measured here: combination with cisplatin, at 0.5 µM",82.3%
same,inhibition,"[12]; measured here: combination with cisplatin, at 5 µM",104%
same,inhibition,[13]; at 0.5 µM,88.8% (active)
same,inhibition,"[13]; measured here: with BGB IC20, at 0.5 µM",84.9%
same,inhibition,"[13]; measured here: with BGB IC20, at 5 µM",94%
same,inhibition,"[13]; measured here: with cisplatin IC20, at 0.5 µM",92.7%
same,inhibition,"[13]; measured here: with cisplatin IC20, at 5 µM",97.1%
same,inhibition,"[13]; single agent, at 5 µM",96.8%
same,inhibition,[14]; at 0.5 µM,75.8% (inactive)
same,inhibition,"[14]; measured here: combination with BGB at IC20, at 0.5 µM",79.9%
same,inhibition,"[14]; measured here: combination with cisplatin at IC20, at 0.5 µM",70.6%
same,inhibition,[15]; at 0.5 µM,59.5% (inactive)
same,inhibition,"[15]; measured here: combo with BGB at IC20, at 0.5 µM",60.7%
same,inhibition,"[15]; measured here: combo with cisplatin at IC20, at 0.5 µM",47%
Cc1nc(-c2ccc(OCC(C)C)c(C#N)c2)sc1C(=O)O,outcome,[1],inactive
same,outcome,[2],inactive
same,outcome,[3],inactive
same,outcome,[4],inactive
same,fold change,[5]; [20],0.998 (inactive) and 0.915 (inactive)
same,fold change,[5]; [21],0.915 and 0.811
same,cell count,[5]; [22],8870 and 7400
same,cell count,[5]; [23],8880 and 8080
same,SSMD,[16],1.2
same,cell count,[16],6840
same,plate-normalised HSF1 focus index,[16],1.06 (inactive)
same,z-score,[6]; [24],0.976 (inactive)
same,z-score,[6]; [25],0.13
same,viability,"[17]; at 0.000305 µM, OCI-C5x cells, with rucaparib 10 µM, 100% = cells with rucaparib alone",118% (inactive)
same,viability,"[17]; at 0.000305 µM, OCI-C5x cells, without rucaparib",111% (inactive)
same,viability,"[17]; at 0.000305 µM, OCI-P5x cells, with rucaparib 20 µM, 100% = cells with rucaparib alone",91.2% (active)
same,viability,"[17]; at 0.000305 µM, OCI-P5x cells, without rucaparib",99.9% (active)
same,viability,"[17]; at 0.00122 µM, OCI-C5x cells, with rucaparib 10 µM, 100% = cells with rucaparib alone",115% (inactive)
same,viability,"[17]; at 0.00122 µM, OCI-C5x cells, without rucaparib",122% (inactive)
same,viability,"[17]; at 0.00122 µM, OCI-P5x cells, with rucaparib 20 µM, 100% = cells with rucaparib alone",102% (inactive)
same,viability,"[17]; at 0.00122 µM, OCI-P5x cells, without rucaparib",99.6% (active)
same,viability,"[17]; at 0.00488 µM, OCI-C5x cells, with rucaparib 10 µM, 100% = cells with rucaparib alone",112% (inactive)
same,viability,"[17]; at 0.00488 µM, OCI-C5x cells, without rucaparib",109% (inactive)
same,viability,"[17]; at 0.00488 µM, OCI-P5x cells, with rucaparib 20 µM, 100% = cells with rucaparib alone",109% (inactive)
same,viability,"[17]; at 0.00488 µM, OCI-P5x cells, without rucaparib",100% (inactive)
same,viability,"[17]; at 0.0195 µM, OCI-C5x cells, with rucaparib 10 µM, 100% = cells with rucaparib alone",111% (inactive)
same,viability,"[17]; at 0.0195 µM, OCI-C5x cells, without rucaparib",110% (inactive)
same,viability,"[17]; at 0.0195 µM, OCI-P5x cells, with rucaparib 20 µM, 100% = cells with rucaparib alone",105% (inactive)
same,viability,"[17]; at 0.0195 µM, OCI-P5x cells, without rucaparib",104% (inactive)
same,viability,"[17]; at 0.0781 µM, OCI-C5x cells, with rucaparib 10 µM, 100% = cells with rucaparib alone",109% (inactive)
same,viability,"[17]; at 0.0781 µM, OCI-C5x cells, without rucaparib",112% (inactive)
same,viability,"[17]; at 0.0781 µM, OCI-P5x cells, with rucaparib 20 µM, 100% = cells with rucaparib alone",104% (inactive)
same,viability,"[17]; at 0.0781 µM, OCI-P5x cells, without rucaparib",108% (inactive)
same,viability,"[17]; at 0.313 µM, OCI-C5x cells, with rucaparib 10 µM, 100% = cells with rucaparib alone",110% (inactive)
same,viability,"[17]; at 0.313 µM, OCI-C5x cells, without rucaparib",109% (inactive)
same,viability,"[17]; at 0.313 µM, OCI-P5x cells, with rucaparib 20 µM, 100% = cells with rucaparib alone",97.1% (active)
same,viability,"[17]; at 0.313 µM, OCI-P5x cells, without rucaparib",109% (inactive)
same,viability,"[17]; at 1.25 µM, OCI-C5x cells, with rucaparib 10 µM, 100% = cells with rucaparib alone",108% (inactive)
same,viability,"[17]; at 1.25 µM, OCI-C5x cells, without rucaparib",118% (inactive)
same,viability,"[17]; at 1.25 µM, OCI-P5x cells, with rucaparib 20 µM, 100% = cells with rucaparib alone",102% (inactive)
same,viability,"[17]; at 1.25 µM, OCI-P5x cells, without rucaparib",109% (inactive)
same,viability,"[17]; at 5 µM, OCI-C5x cells, with rucaparib 10 µM, 100% = cells with rucaparib alone",118% (inactive)
same,viability,"[17]; at 5 µM, OCI-C5x cells, without rucaparib",134% (inactive)
same,viability,"[17]; at 5 µM, OCI-P5x cells, with rucaparib 20 µM, 100% = cells with rucaparib alone",103% (inactive)
same,viability,"[17]; at 5 µM, OCI-P5x cells, without rucaparib",108% (inactive)
same,remaining NAD,[7],10 nM (inactive)
CCC1(C)CC(=O)NC1=O (stereo not drawn),outcome,[1],inactive
same,outcome,[2],inactive
same,outcome,[3],inactive
same,outcome,[4],inactive
same,fold change,[5]; [20],0.975 (inactive) and 0.962 (inactive) and 0.96 (inactive)
same,fold change,[5]; [21],1.24 and 1.03 and 2.35
same,cell count,[5]; [22],10300 and 8160 and 12600
same,cell count,[5]; [23],10600 and 8470 and 13100
same,outcome,[18],inactive
same,z-score,[6]; [24],-0.00472 (inactive)
same,z-score,[6]; [25],-0.121
same,remaining NAD,[7],10 nM (inactive)
same,luciferase signal,[8],64 AU (inactive)
same,z-score,[19],0.235 (inactive)
